EBI2 block: EBI2 receptor antagonists, beta-arrestin recruitment, primary screen, cell-based, luminescence, 7a,25-OHC stimulation, uHTS. 7a,25-OHC stimulated. inhibition, % at 5 µM. G-protein coupled receptor 183 (Homo sapiens), P32249. 360,000 compounds, 0.81% hits; in the data active = inhibition above about 38%;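 note: enzyme fragment complementation signal reports receptor beta-arrestin coupling in cells; 0% = agonist plus DMSO wells and 100% = wells without agonist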
Target sequence (P32249 whole entry, looked up, the tested form may be a part): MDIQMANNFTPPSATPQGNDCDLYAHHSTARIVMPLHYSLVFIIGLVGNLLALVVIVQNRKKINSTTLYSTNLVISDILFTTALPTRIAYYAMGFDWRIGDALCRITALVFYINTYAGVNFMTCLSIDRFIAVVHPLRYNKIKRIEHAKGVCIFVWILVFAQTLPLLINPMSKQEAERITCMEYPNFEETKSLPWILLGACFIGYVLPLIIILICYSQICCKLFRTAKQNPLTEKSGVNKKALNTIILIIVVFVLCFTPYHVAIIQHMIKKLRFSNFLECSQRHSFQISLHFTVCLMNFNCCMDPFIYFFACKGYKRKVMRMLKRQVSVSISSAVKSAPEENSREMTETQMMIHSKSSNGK
TIM10 inh: growth inhibitors of isogenic TIM10 control yeast, primary screen, counter-screen for tim10-1 yeast inhibitor project, luminescence, uHTS; S. cerevisiae TIM10 strain growth, BacTiter-Glo luminescence, 24 h; inhibition, % at 10 µM; 330,000 compounds, 1.4% hits; AID 463195, 2010;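 active = inhibition of 40% or more at the single tested concentration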;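 note: wild-type TIM10 isogenic control strain grown at permissive 25 °C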
PfHsp90 set2: growth inhibition of PfHsp90-expressing yeast, primary screen, antimalarial PfHsp90 inhibitor project, S. cerevisiae, BacTiter-Glo luminescence, single point, set 2. BacTiter-Glo ATP, 48 h; yeast lacking PDR1 and PDR3 efflux regulators. inhibition, % at 9.4 µM. 310,000 compounds, 0.32% hits. AID 504621, 2011;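 active = every replicate shows inhibition above about 80%, whatever the replicate mean, limit read from the data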;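 note: 0% = DMSO neutral controls and 100% = 20 µM radicicol positive controls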
tim10-1 inh: growth inhibitors of tim10-1 mutant yeast, primary screen, luminescence, uHTS; S. cerevisiae tim10-1 ts strain growth, BacTiter-Glo, 24 h; 330,000 compounds, 2.2% hits; inhibition, % at 20 µM;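 active = inhibition of at least 40%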;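 note: mutant grown at 25 °C; 0% = DMSO wells with yeast and 100% = wells holding no yeast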
SKKanGAS inh: S. pyogenes SKKanGAS growth inhibitors in kanamycin, primary screen, streptokinase expression inhibitor project, SKKanGAS strain, BacTiter-Glo luminescence. 300,000 compounds, 1.3% hits. inhibition, % at 7.5 µM. 6 h;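 active = mean replicate score, as percent of positive control median, at least 50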;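 note: strain carries kanamycin resistance gene driven by streptokinase promoter and grows in 40 µg/ml kanamycin; loss of luminescence reflects streptokinase promoter inhibition or plain growth inhibition; 0% = median of DMSO wells and 100% = positive control at its reference dose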
tim23-1 inh: growth inhibitors of tim23-1 mutant yeast, primary screen, luminescence, uHTS. S. cerevisiae tim23-1 growth, BacTiter-Glo luminescence, 24 h. inhibition, % at 20 µM. 330,000 compounds, 1.3% hits. AID 463212, 2010;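 active = growth inhibition of the mutant yeast at or above 50%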;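 note: temperature-sensitive mutant grown at 25 °C; plate controls were DMSO-treated mutant yeast for no effect and medium wells lacking yeast for full effect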
tim10-1 confirm: growth inhibitors of tim10-1 mutant yeast, confirmation, single concentration, luminescence, S. cerevisiae; shares compounds with tim10-1 inh; S. cerevisiae tim10-1 ts strain growth, BacTiter-Glo, 24 h; inhibition, % at 20 µM; 7,400 compounds, 56% hits;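 active = inhibition of yeast growth at or above a set limit in either of two repeat tests at 20 µM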;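 note: tim10-1 mutant grown at permissive 25 °C to find synthetic lethal compounds; 0% = DMSO yeast wells and 100% = medium wells without yeast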
Active calls of the source: *; nt = not tested or not shown. A selection: hits, their analogues and other compounds. The true share with any hit is near 4.7%.

SMILES	EBI2 block	TIM10 inh	PfHsp90 set2	tim10-1 inh	SKKanGAS inh	tim23-1 inh	tim10-1 confirm
Cc1cccc(N2CCN(C(=O)C3CCN(c4ncnc5c4nc4n5CCCCC4)CC3)CC2)c1C	4	29	-77	56*	-8	39	22
COc1cc(CN2C(=O)C(NC(=O)c3ccco3)(C(F)(F)F)C3=C2CC(C)(C)CC3=O)cc(OC)c1 (centres undefined)	-8	10	-34	47*	-1	43	27
COc1ccc(-c2cnc(SCC(=O)Nc3cc(C)on3)n2Cc2ccco2)cc1	1	8	-5	44*	11	18	21
CCOC(=O)c1c(C)[nH]c(C(=O)N(C)CC(=O)Nc2ccc(OCC)c(OCC)c2)c1C	1	nt	nt	nt	nt	nt	nt
CCCCNc1c(-c2cccc(SC(C)CC)c2)nc2ccc(Cl)cn12 (centres undefined)	12	12	1	14	nt	31	nt
CC1=NN2C(=N)/C(=C\c3cc(C)n(-c4ccccc4)c3C)C(=O)N=C2S1	-1	-1	-57	-8	10	-1	nt
COc1ccc(Cn2c(=S)[nH]c3ccsc3c2=O)cc1	-13	28	-29	51*	-1	21	19
Cc1n[nH]c(=S)n1/N=C/c1cccc(OCc2ccccc2)c1	25	26	7	41*	-7	37	28
NC(=O)N/N=C/c1cn(-c2ccccc2)nc1-c1cccs1	7	30	16	25	7	30	nt
Cc1ccc(Nc2nc(N/N=C/c3c[nH]c4ccccc34)nc(N3CCOCC3)n2)cc1	6	24	-32	17	11	31	nt
Cc1c(Cl)cccc1NC(=S)N1CCCCCC1	-1	24	-13	44*	-3	29	16
CN(C)CC(C)(C)CNS(=O)(=O)CC12CCC(CC1=O)C2(C)C (centres undefined)	-1	-2	-2	5	-7	2	nt
CCOC(=O)CC(=O)CSc1nc2c(c(-c3cccs3)c1C#N)CCC2	8	26	-4	42*	-11	41	33*
Cc1ccc(C(C)C)cc1C(=O)CC1(O)C(=O)N(C)c2ccccc21 (centres undefined)	-7	33	-1	42*	3	1	32*
COC(=O)C1=C(C)OC(N)=C(C#N)C1c1c(C)nn(-c2ccccc2)c1Cl (centres undefined)	4	36	17	40*	-1	43	33*
O=C(Cn1ccc(NC(=O)OCc2ccccc2)nc1=O)NCc1ccc2c(c1)OCO2	4	-14	15	2	nt	11	nt
C=CCn1c(O)c(C2=c3ccccc3=NC2=O)sc1=Nc1ccc(O)cc1	24	6	-23	63*	41	38	25
Cc1cccc(/C=N/n2c(COc3ccccc3)n[nH]c2=S)c1	7	36	-20	43*	1	41	37*
CCc1nc(C)cn1S(=O)(=O)c1cc(Br)c(C)cc1OC	13	25	8	44*	4	30	17
C=Cc1cnc([N+](=O)[O-])n1C	0	nt	nt	nt	nt	nt	nt
CC(C)c1ccc(-c2nc(N3CCCCCC3)nc3n[nH]c(N)c23)cc1	27	22	nt	14	26	10	nt
CCO/C(C)=N/Oc1cncnc1	-8	nt	nt	nt	nt	nt	nt
COc1ccc(N2CCN(C(=O)CSc3nnc4n3C(C)(C)Cc3ccccc3-4)CC2)cc1	6	17	3	46*	-4	38	25
CCc1nc2ccc(C(=O)Nc3cccc(OCC(=O)N(C)C)c3)cn2c1N(C)C(=O)c1ccncc1	7	nt	nt	nt	nt	nt	nt

Bioassay records: PubChem, several laboratories
